In PubChem BioAssay AID686978 (National Center for Advancing Translational Sciences (NCATS), 2013):
Screen size: about 420,000 compounds; about 64,000 (15%) were called active. Roughly 27% stayed inconclusive and do not appear here. These entries were drawn from the full list. Unmarked numbers belong to inactive results. Calls come from the whole dose curve; as a rule, active = well fitted inhibition curve with a large enough effect; inconclusive = small, poorly fitted or top-dose-only effect; inactive = flat fitted curve, though single readings scatter.

assay: qHTS for Inhibitors of human tyrosyl-DNA phosphodiesterase 1 (TDP1): qHTS in cells in absence of CPT; details: DT40 Tdp1-/- hTDP1 cells, no CPT, ATP luminescence, 48 h; activity change, negative = growth inhibition: at 46.2 µM (top of the series); note: nearly all actives have a fitted effect of over 55% in size
How it was run: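 Seeded 400 DT40-hTDP1 cells/well (vehicle DMSO, no 20 nM CPT); pinned compounds; ≥48 hr at 37 °C; CellTiter-Glo luminescence as viability measure.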
% is set by controls: 0 for no effect and ±100 for the full control effect; potency is the fitted concentration of half-maximal effect.

Compound	activity change, negative = growth inhibition	Potency
O=C(/C=C\NCC(=O)c1ccccc1)c1ccccc1	-16.2%	
COc1ccc(C)cc1Nc1nc(-c2c(C)[nH]c3ccccc23)cs1	-22.6%	
N#Cc1ccc(CN2CCN(CC(=O)Nc3ccccc3C(=O)NC3CC3)CC2)cc1	0.152%	
Cc1ccc(CC(=O)Nc2cccc(C#N)c2)cc1	-11.9%	
CCCCCCCC[n+]1cccc(C(=O)N2c3c(nc(N)[nH]c3=O)NC(C)C2C)c1 (configuration not stated)	-7.83%	
O=C(Nn1cnc2ccccc2c1=O)c1ccc(F)cc1Cl	-25.1%	
COC(=O)c1ccc(S(=O)(=O)N2CCc3ccccc3C2)cc1	-27.5%	
CCCNC(=O)c1ccc(N2CCC3(CC2)CC(c2ccc(Cl)cc2)=NO3)c([N+](=O)[O-])c1		20.6 µM (active)
CC(C)c1ccc(C2C(C#N)=C(N)Oc3c2oc(CO)cc3=O)cc1 (configuration not stated)	-11.5%	
O=C(CCCOc1ccccc1)NNC(=O)c1ccc(Cl)cc1	5.41%	
CCN(CC(=O)Nc1ccc2c(c1)OCO2)S(=O)(=O)c1ccccc1	1.23%	
O=C(/C=C/c1ccc(Cl)cc1Cl)NCc1ccco1	-27.7%	
COc1cccc(NC(=O)c2nn(-c3ccc(OC)cc3OC)c(=O)c3ccccc23)c1	-1.05%	
C/C(=C\C(=O)c1ccccc1)Nc1cccc(O)c1	-19.5%	
O=C(CSc1ncn[nH]1)Nc1ccc(Br)cc1Br	-4.44%	
CC1=C(C(=O)Nc2ccccc2)C(c2cccs2)C(C#N)=C(SCC#N)N1 (configuration not stated)		7.31 µM (active)
Cc1ccc(C(=O)NNC(=O)CSc2nnc3ccccn23)cc1	-0.0604%	
CCCCCCCC/C=C\CCCCCCCC(=O)OC[C@H](CO)OC(C)=O	-8.7% [at 4.12 µM]	
CC(=O)N1CCCc2cc(S(=O)(=O)Nc3ccc(Cl)cc3F)ccc21		23.1 µM (active)
O=C(COc1ccccc1)Nc1ccc(C(=O)N2CCCC2)cc1	22.5%	
Cc1ccc(Nc2nc(N)nc(CSc3nnc(C)s3)n2)cc1	-20.7%	

Compound	activity change, negative = growth inhibition	Potency
COc1ccc(CSc2nnnn2-c2ccc(C(=O)O)cc2)cc1	2.56%	
COc1cc2ccccc2cc1C(=O)Nc1cccc(-c2nc3ccccc3o2)c1		20.6 µM (active)
O=C(NC(C(=O)NCCN1CCOCC1)C12CC3CC(CC(C3)C1)C2)C1CCCCC1 (configuration not stated)	-11.2%	
Cn1c(CSCC(=O)Nc2ccccc2)nnc1SCc1ccccc1	-16.4%	
COc1ccc(NC(=O)Cn2c(=O)n(Cc3ccc(C(=O)NCc4ccccc4Cl)cc3)c(=O)c3ccccc32)cc1	-26.8%	
CN1CN(C)c2ccc([N+](=O)[O-])c3cccc1c23	-15.8%	
Cn1c(SCC(=O)N2CCCC2)nnc1-c1ccc2c(c1)OCO2	18.9%	
O=S(=O)(Nc1ccc(-c2ccc(N3CCOCC3)nn2)cc1)c1cc(Cl)ccc1Cl	-11.9%	
COc1ccc(CCNC(=O)CC2SC(=Nc3cc(C)cc(C)c3)NC2=O)cc1OC (configuration not stated)	-23.3%	
OCCN1CCOCCOCCN(CCO)CCN(CCO)CC1	-4.43%	
CCS(=O)(=O)c1ccc(O)c(NC(=O)COc2ccc(Cl)cc2)c1	-25.9%	
O=[N+]([O-])c1ccc(C(S(=O)(=O)Cc2ccccc2)S(=O)(=O)Cc2ccccc2)cc1		18.4 µM (active)
CCOc1ccc(C2C(C#N)=C(N)N(N(C)C)C3=C2C(=O)CCC3)cc1 (configuration not stated)	5.03%	
O=C(O)c1ccc(S(=O)(=O)N2CCOCC2)o1	-2.82%	
Fc1ccc(COc2ccc(-c3nnco3)cc2)cc1	-10.2%	
COc1ccc(/C(N)=N/OC(=O)CCCc2ccccc2)cc1	-6.16%	
CC1(C(=O)NS(=O)(=O)Cc2cccc(Cl)c2)CCN1C(=O)Cc1ccccc1 (configuration not stated)	-22.5%	
COc1ccc(CS(=O)/C(Cl)=C(/Cl)C(=O)Nc2ccc(OC)nc2)cc1 (configuration not stated)		0.13 µM (active)
Cn1c(=O)c2c(SCC(=O)NCC3CCCO3)nc(CC(C)(C)C)nc2n(C)c1=O (configuration not stated)	-1.92%	
CC(C)c1nnc(NC(=O)CCC(=O)N2CCN(c3cccc(Cl)c3)CC2)s1	-22.7%	
COC(=O)c1ccc(COC(=O)c2cnc(Cl)c(Cl)c2)cc1	-7.94%	

Compound	activity change, negative = growth inhibition	Potency
Cc1cc(NC(=O)CCC(=O)N(Cc2ccccc2)C(C(=O)NC2CCCC2)c2ccc(C)o2)no1 (configuration not stated)	-28.1%	
Cc1nc(SCC(=O)c2ccccc2)c([N+](=O)[O-])[nH]1	-10.8%	
Cc1ccc(CN2C(=O)CCC2C(=O)NCCCN2CCCCC2C)cc1 (configuration not stated)	-0.806%	
COc1ccc(S(=O)(=O)N2CCOCC2)cc1NC(=O)COc1ccccc1	-24.6%	
O=C(CNCCC1=CCCCC1)Nc1ccccc1N1CCCCCC1		23.1 µM (active)
COc1ccccc1C(=O)NNC(=O)CCN1C(=O)/C(=C\c2ccccc2)SC1=S	-25.6%	
CCCn1c(C(O)c2cc(OC)ccc2OC)nc2ccccc21 (configuration not stated)	-14.8%	
CCNC(=O)CCc1nc(-c2ccc(C)cc2)no1	-26.5%	
Cc1ccc(C(=O)Nc2ccccc2C(=O)NC2CCCCC2)cc1S(=O)(=O)N1CCOCC1		18.4 µM (active)
CC1=C(C(=O)N(C)C)C(c2ccccc2OC(F)F)NC(=O)N1 (configuration not stated)	-14.3%	
CC(C)=CCN1CCC2(CCc3ccccc32)CC1		20.6 µM (active)
CN(C(=O)c1ccccn1)c1nnc(-c2ccccn2)s1	-6.67%	
CCOc1ccc2nc(N3CCCC(C(=O)Nc4cc(C)ccc4C)C3)sc2c1 (configuration not stated)		18.4 µM (active)
COc1ccc2oc(N)c(C=O)c(=O)c2c1		inactive
CCN(CC(=O)Nc1cc(Cl)ccc1C)C(=O)CN1C(=O)NC2(CCCC2)C1=O	-2.6%	
CN(Cc1ccccc1)c1nc2c(c(=O)[nH]c(=O)n2C)n1CCSc1nc2ccccc2[nH]1	-2.54%	
Cc1ccc(C)c(N2CCN(C(=O)CCCCCn3c(=S)[nH]c4ccc(N5CCOCC5)cc4c3=O)CC2)c1		2.91 µM (active)
COc1ccc(Sc2nc(-c3ccccc3)ncc2OC)cc1	-5.11%	
CC(C)Oc1ccc(NC(=O)c2cc3ccccc3o2)cc1	-62.1%	
Cc1ccc(Cn2c(C)nc3c(c2=O)c2nc4ccccc4nc2n3Cc2ccco2)cc1		23.1 µM (active)
